The source of these data is PubChem BioAssay.

A short description of the experiment: compound effects on differentiated 3T3-L1 adipocyte viability – cell-based, 3T3-L1 adipocytes, calcein-AM fluorescence, 48 h, basal, profiling panel (AID 1163). Further: test concentration not given here. As to conditions: 3T3-L1 adipocytes viability, higher = more signal.
Regarding `COCCCNC(=O)[C@@]1(Sc2ccc(C)cc2)CC(=O)N(Cc2ccccc2)[C@@H]1c1ccc(CO)cc1I`, the z-score is 0.422.
Take `COC(=O)[C@H](C)NC(=O)CCC1CC(OC(=O)NCCc2ccc(F)cc2)CC2(CCCC(COC(=O)NCC(c3ccccc3)c3ccccc3)O2)O1` (stereo partly specified): the z-score is -1.
Consider `COc1ccccc1CN1C(=O)c2ccccc2[C@@H](C(=O)NCC(F)(F)F)[C@@H]1c1ccc(CO)cc1`, for which the z-score is -0.467.
Next, `Cc1cc2c(c(=O)o1)[C@H](O)[C@H]1O[C@H]1C2=O`: 0.287; `CCN(CC)c1ccc(N2CC=CC34O[C@@H]5/C=C\CCC(C)OC(=O)C5[C@H]3C(=O)N(CCCO)[C@@H]4C2=O)cc1` (stereo partly specified): 0.782.
For the compound `O=C1O[C@@H](c2ccccc2)[C@@H](c2ccccc2)N2[C@@H](c3ccccc3OCCO)[C@]3(C(=O)Nc4ccc(C#CCCO)cc43)[C@@H](C(=O)O)[C@H]12`, the z-score is 1.78.
Consider `COc1ccc([Si](C)(C)[C@@H]2[C@@H](CC(=O)N3CCC[C@H]3CO)O[C@]3(C(=O)N(Cc4cccc(N5CCC5=O)c4)c4ccccc43)[C@H]2C)cc1`, for which the z-score was -1.34.
Next, `CC(C)(C)N1CC=CC23O[C@@H]4C=CCCOC(=O)C4[C@H]2C(=O)N(CCCCCO)[C@@H]3C1=O` (stereo partly specified): 0.231; `COc1cccc([C@@H]2Oc3ccc(Br)cc3C(=O)[C@H]2O)c1`: -0.397.
In the case of `CO[C@H]1COC(=O)[C@@H]2CCCN2C(=O)CC=C[C@@H](C)[C@H](OC)COC(=O)CC=C[C@@H]1C` it was 1.04.
Consider `CC(CCN1CCc2nc(-c3ccccc3)c(-c3ccccc3)cc2C1)=NO[C@H](C)c1cn([C@@H]2COC[C@H]2O)nn1`, for which the z-score was 0.183.
